KKLEB tox: reduces viability of KKLEB cystic fibrosis airway cells; KKLEB CF airway cells viability, ATPlite luminescence, overnight; active compounds read low; cells stimulated with P. aeruginosa culture filtrate; activity change (cytotoxicity), % at 5 µM; 360,000 compounds, 0.36% hits; AID 602141;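 active = corrected activity change at or below -50% at 5 µM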
TRPM1 prom inh: reduces MITF-dependent TRPM1 promoter luciferase signal. SK-MEL-5 TRPM1 promoter luciferase, 24 h. inhibition, % at 12.5 µM. 330,000 compounds, 0.83% hits. AID 488899;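 active = mean inhibition across replicates of 60% or more, whatever share of single replicates reaches that level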
CF NFkB block: blocks PAF-induced NF-kB reporter in cystic fibrosis cells; 360,000 compounds, 0.86% hits; AID 588850; inhibition, % at 5 µM; KKLEB NF-kB-GFP reporter, GFP fluorescence overnight;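 active = at least 50% inhibition at 5 µM, scaled per plate between neutral and stimulator controls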;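 also: PAF is a Pseudomonas aeruginosa culture filtrate used as stimulus; plate controls were PAF-stimulated DMSO wells for no effect and unstimulated DMSO wells for full effect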
Peg3 promoter: inhibitors of Peg3 promoter; HeLa PEG-Prom luciferase reporter, luminescence, overnight; inhibition, % at 20 µM; 360,000 compounds, 1.7% hits;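 active = inhibition of at least 50% at 20 µM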
ABHD5-PLIN5 inh: inhibitors of human ABHD5-perilipin-5 interaction; Q00G26+Q8WTS1; Split G. princeps luciferase complementation, luminescence, 4 h; inhibition, % at 4 µM; 360,000 compounds, 0.78% hits; AID 602281;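 active = inhibition above the mean inhibition across every tested compound plus 3 SD, cut at about 22% in these data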;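 also: 0% = DMSO only wells and the 100% control is not disclosed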
HIF-2a block: HIF-2a inhibition; 786-0 RCC cells HIF-2a reporter, luciferase luminescence, overnight; inhibition, % at 18.8 µM; 360,000 compounds, 0.72% hits; AID 624352;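 active = inhibition of the luminescence signal of 40% or more relative to plate controls, in a single-dose primary screen at 18.75 µM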
Mdm2 MdmX conf: Mdm2/MdmX (human) interaction inhibition, confirmed; 740 compounds, 99% hits; shares compounds with HIF-2a block; inhibition, % at 8 µM; SaOS-2 split-luciferase Mdm2/MdmX complementation, luminescence;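 active = mean inhibition of the luminescence signal across two replicates at or above 26 percent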
Target sequence (O15151 whole entry, looked up): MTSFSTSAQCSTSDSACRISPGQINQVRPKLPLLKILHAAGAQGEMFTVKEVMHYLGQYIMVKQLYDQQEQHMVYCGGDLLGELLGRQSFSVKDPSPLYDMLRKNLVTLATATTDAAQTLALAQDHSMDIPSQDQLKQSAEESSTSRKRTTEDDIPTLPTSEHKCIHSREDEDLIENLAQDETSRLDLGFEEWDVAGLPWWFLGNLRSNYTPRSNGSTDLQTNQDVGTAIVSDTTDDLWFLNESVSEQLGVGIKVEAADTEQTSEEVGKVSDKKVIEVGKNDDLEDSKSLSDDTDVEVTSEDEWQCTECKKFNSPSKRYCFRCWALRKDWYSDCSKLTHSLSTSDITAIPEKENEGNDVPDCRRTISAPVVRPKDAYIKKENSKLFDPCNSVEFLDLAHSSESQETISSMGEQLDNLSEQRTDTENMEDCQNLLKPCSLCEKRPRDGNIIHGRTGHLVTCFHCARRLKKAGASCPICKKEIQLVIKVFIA
Target sequence (Q00987 whole entry, looked up): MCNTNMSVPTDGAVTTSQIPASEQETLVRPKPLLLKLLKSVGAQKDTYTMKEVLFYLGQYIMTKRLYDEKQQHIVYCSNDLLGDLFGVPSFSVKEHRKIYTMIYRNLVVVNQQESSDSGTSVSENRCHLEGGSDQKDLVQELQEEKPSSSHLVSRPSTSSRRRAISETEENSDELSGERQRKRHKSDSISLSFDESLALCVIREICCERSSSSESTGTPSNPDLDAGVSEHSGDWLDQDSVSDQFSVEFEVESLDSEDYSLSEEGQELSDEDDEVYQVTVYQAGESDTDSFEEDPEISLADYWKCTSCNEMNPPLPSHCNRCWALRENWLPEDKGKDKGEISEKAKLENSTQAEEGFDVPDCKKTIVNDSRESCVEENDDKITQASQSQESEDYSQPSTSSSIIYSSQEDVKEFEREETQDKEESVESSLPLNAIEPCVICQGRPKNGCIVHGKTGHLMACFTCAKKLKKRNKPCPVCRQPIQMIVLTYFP
HIF-2a inh conf: HIF-2a inhibition, single concentration confirmation | shares compounds with HIF-2a block | 786-0 RCC cells, HIF-2a luciferase reporter luminescence, overnight | inhibition, % at 18.8 µM | 1,800 compounds, 56% hits | AID 651580;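 active = mean inhibition across four replicates of at least 40 percent at the single tested concentration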
HIF-1a counter: inhibits HIF-1a reporter, a counter-screen for HIF-2a inhibitors | shares compounds with HIF-2a block | MiaPaCa-2 HIF-1a luciferase reporter, desferoxamine, overnight | inhibition, % at 18.8 µM | 1,800 compounds, 72% hits | AID 651589;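 active = mean inhibition of the reporter signal across four replicates at the single tested dose of 50% or more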
Active calls of the source: *. Rows were chosen to be rich in hits. Some 3.1% of all compounds tested hit in one or more screens of this group.

For CCSCCc1nnc(NC(=O)Nc2cccc(C(F)(F)F)c2)s1 the results were KKLEB tox -56.5*, TRPM1 prom inh 66.9*, CF NFkB block 69.8*, Peg3 promoter 10.9, ABHD5-PLIN5 inh -2.2, HIF-2a block 8.8 and Mdm2 MdmX conf 98.0*.
`O=[N+]([O-])c1cccnc1S(=O)(=O)c1ccccc1` gave KKLEB tox -68.1*, TRPM1 prom inh 23.3, CF NFkB block 82.2*, Peg3 promoter 82.4*, ABHD5-PLIN5 inh 22.4*, HIF-2a block 54.6*, Mdm2 MdmX conf 102.0*, HIF-2a inh conf 20.5 and HIF-1a counter -1.1.
Screening CCOc1ccc(CNC(=O)C2CCN(c3nnc(C)c4c(C)n(-c5ccc(C)cc5)nc34)CC2)cc1 returned KKLEB tox -2.4, TRPM1 prom inh 95.0*, CF NFkB block -57.6, Peg3 promoter 101.2*, ABHD5-PLIN5 inh 9.5, HIF-2a block 68.9*, HIF-2a inh conf 7.7 and HIF-1a counter 31.7.
`Cc1ccc(CNC(=O)COC(=O)COc2ccc(C#N)cc2)cc1` gave KKLEB tox -23.4, TRPM1 prom inh 0.1, CF NFkB block 15.7, Peg3 promoter 5.2, ABHD5-PLIN5 inh 0.2 and HIF-2a block 3.4.
`CCCCCCCCNCCS(=O)(=O)NCCCCCCCC` gave KKLEB tox -21.7, TRPM1 prom inh 28.8, CF NFkB block 19.2, Peg3 promoter 95.5*, ABHD5-PLIN5 inh -8.6, HIF-2a block 51.1*, HIF-2a inh conf 9.5 and HIF-1a counter 105.5*.
`COc1ccccc1N1C(=O)CC(c2ccccc2)CC1=O` gave KKLEB tox 5.4, TRPM1 prom inh 22.7, CF NFkB block 12.0, Peg3 promoter 11.3, ABHD5-PLIN5 inh -1.4 and HIF-2a block 10.3.
Screening Cc1ccc(-n2nc3c(N4CCC(C(=O)NCc5ccccc5C)CC4)nnc(C)c3c2C)cc1 returned KKLEB tox -15.0, TRPM1 prom inh 93.8*, CF NFkB block 28.2, Peg3 promoter 88.6*, ABHD5-PLIN5 inh 12.0, HIF-2a block 85.4*, HIF-2a inh conf 20.7 and HIF-1a counter 62.1*.
`Cc1cc(N2CCN(c3ccc([N+](=O)[O-])c4cccnc34)CC2)c2ccccc2n1` gave KKLEB tox -12.3, TRPM1 prom inh 76.3*, CF NFkB block -40.7, Peg3 promoter 106.1*, ABHD5-PLIN5 inh 6.1, HIF-2a block 32.0 and Mdm2 MdmX conf 102.2*.
For C#Cc1cccc(Nc2nc(NCCOC)nc3ccsc23)c1 the results were KKLEB tox -8.8, CF NFkB block 18.8, Peg3 promoter 19.4, ABHD5-PLIN5 inh 1.8 and HIF-2a block 21.9.
`CCCCOC(=O)c1ccc(NC(=S)NC(=O)c2c(Br)c(C)nn2C)cc1` gave KKLEB tox -2.9, TRPM1 prom inh 15.9, CF NFkB block 6.8, Peg3 promoter 39.4, ABHD5-PLIN5 inh -0.2, HIF-2a block 45.9*, HIF-2a inh conf 55.6* and HIF-1a counter 18.6.
`CCCn1c(C)cc(C(=O)COC(=O)c2ccc[nH]c2=O)c1C` gave KKLEB tox -10.5, TRPM1 prom inh 10.7, CF NFkB block -5.0, Peg3 promoter -5.7, ABHD5-PLIN5 inh 10.5, HIF-2a block 42.1*, HIF-2a inh conf 35.7 and HIF-1a counter 14.1.
CC1(c2nc3ccccc3[nH]2)CCC(=O)N1Cc1ccc(F)cc1 (stereo not given) was read as KKLEB tox 7.7, CF NFkB block -5.3, Peg3 promoter 2.4, ABHD5-PLIN5 inh -1.4 and HIF-2a block 11.4.
Screening O=[N+]([O-])c1ccc2nc(C3CCCCC3)[nH]c2c1 returned KKLEB tox 6.9, TRPM1 prom inh -15.2, CF NFkB block 2.8, Peg3 promoter -63.0, ABHD5-PLIN5 inh 6.2 and HIF-2a block -124.6.
`Cc1ccc(CCNC(=O)C2CC(c3ccccc3C(F)(F)F)=NO2)cc1` (stereo not given) gave KKLEB tox -2.3, TRPM1 prom inh -8.8, CF NFkB block -0.1, Peg3 promoter -6.8, ABHD5-PLIN5 inh 0.7 and HIF-2a block 3.3.
Screening NC(c1csc(NC(=O)Nc2ccccc2)n1)C1CCCCC1 (stereo not given) returned KKLEB tox -3.5, CF NFkB block 19.8, Peg3 promoter 47.9, ABHD5-PLIN5 inh -6.1 and HIF-2a block -10.9.
For COc1ccc(-n2nc3c(N4CCC(C(=O)NCc5cccc(C)c5)CC4)nnc(C)c3c2C)cc1 the results were KKLEB tox -27.6, TRPM1 prom inh 95.1*, CF NFkB block -23.0, Peg3 promoter 98.8*, ABHD5-PLIN5 inh 9.1, HIF-2a block 67.2*, HIF-2a inh conf 76.4* and HIF-1a counter 80.1*.
COC(=O)Cn1c2ccc(OC)cc2c2nc3ccccc3nc21 was read as KKLEB tox -2.1, TRPM1 prom inh 7.6, CF NFkB block -1.4, Peg3 promoter 23.4, ABHD5-PLIN5 inh -0.1 and HIF-2a block 5.8.
Screening O=C(O)c1cc(N/N=C/c2ccc3c(c2)OCO3)ccc1Cl returned KKLEB tox 3.3, TRPM1 prom inh 39.1, CF NFkB block -9.7, Peg3 promoter -0.4, ABHD5-PLIN5 inh 4.5 and HIF-2a block -6.5.
For COc1cccc(C(Nc2ccccc2)c2ccc3ccc(C)nc3c2O)c1 (stereo not given) the results were ABHD5-PLIN5 inh 0.5 and HIF-2a block -98.2.
Screening Cn1c2c(c(=O)n(C)c1=O)C(C(F)(F)F)(C(F)(F)F)N=C(c1ccc(Cl)cc1)N2 returned KKLEB tox -49.8, TRPM1 prom inh 71.9*, CF NFkB block 66.8*, Peg3 promoter 47.7, ABHD5-PLIN5 inh -6.0, HIF-2a block 11.8 and Mdm2 MdmX conf 97.0*.
`CCN(CC)c1ccc2c(c1)oc(=O)c1c(Cl)cc(=O)oc12` gave KKLEB tox -34.2, TRPM1 prom inh 80.4*, CF NFkB block 8.4, Peg3 promoter 100.6*, ABHD5-PLIN5 inh 13.5, HIF-2a block 92.8* and Mdm2 MdmX conf 103.2*.
Screening O=C(CN1CCN(S(=O)(=O)N2CCCCCC2)CC1)Nc1ccc(Br)cc1 returned KKLEB tox 2.9, TRPM1 prom inh -3.7, CF NFkB block 18.3, Peg3 promoter 22.4, ABHD5-PLIN5 inh -0.4 and HIF-2a block 7.2.

Screens as filed in PubChem.
